Data taken from PubChem BioAssay (NCATS).
Records with an inconclusive call do not appear. The source made the active and inactive calls. The call rests on the fitted dose curve; in most records, active means well fitted cell-killing curve with a large enough effect; inconclusive means small, poorly fitted or top-dose-only effect, or effect the other way; inactive means no such curve, though single readings can be large or run the other way.

Assay: Quantitative High-Throughput drug screen in 47 multiple myeloma cell lines against the NCATS MIPE library collection: KMS28BM_JCRB cell viability assay (AID 1919874); further: nearly all actives have a fitted effect of over 35% in size
Settings: CellTiter-Glo ATP, 48 h; series mostly up to 45.8 µM; viability, % of control: at the top concentration
Text: PI: Beverly A. Mock Ph.D.
Laboratory of Cancer Biology and Genetics,
Center for Cancer Research, National Cancer Institute,
National Institute of Health, Bethesda, Maryland
Drug resistance and disease progression are common in multiple myeloma (MM) patients, underscoring the need for new therapeutic combinations. […] We hypothesized that effective combinations would reduce MYC expression and enhance p16 activity. […] These preclinical data identify potentially useful drug combinations for evaluation in drug-resistant MM and reveal potential mechanisms of combined drug sensitivity.
Described herein is the primary MIPE qHTS used to cherrypick compounds. Validated compounds were then further tested for potential synergistic activiy.
[1] Peat TJ, Gaikwad SM, Dubois W, Gyabaah-Kessie N, Zhang S, Gorjifard S, Phyo Z, Andres M, Hughitt VK, Simpson RM, Miller MA, Girvin AT, Taylor A, Williams D, D'Antonio N, Zhang Y, Rajagopalan A, Flietner E, Wilson K, Zhang X, Shinn P, Klumpp-Thomas C, McKnight C, Itkin Z, Chen L, Kazandijian D, Zhang J, Michalowski AM, Simmons JK, Keats J, Thomas CJ, Mock BA. Drug combinations identified by high-throughput screening promote cell cycle transition and upregulate Smad pathways in myeloma. Cancer Lett. 2023 Aug 1;568:216284. doi: 10.1016/j.canlet.2023.216284. Epub 2023 Jun 24. PMID: 37356470; PMCID: PMC10408729.
SEQUENCE No. (e.g., 1, 2, 3, etc.); […] (e.g., Cells, Incubation, Reagent, etc.); VALUE and DESCRIPTION.
1; Cells; 5 uL; white, solid bottom 1536-well Greiner assay plate.
2; Compounds; 23 nL; Kalypsis pin tool (Wako USA) equipped with a 1536-well pin head to transfer to the assay plates.
3; Incubation; 48 hours; 37C incubation.
4; Reagent;5uL; CellTiter Glo (Promega).
5; Detector; 425V; Luminescence; Viewlux PerkinElmer.
NOTES (numbers refer to Sequence numbers above)
1. The cell-based screening methods employed in this study were like those previously published. Briefly, the corresponding myeloma cell lines were screened in 1,536-well plates with 500 cells, 5-uL per well for inhibition of cell viability (assessed by measuring ATP levels with CellTiterGlo).
2. NCATS MIPE 4.0 library of approved and investigational drugs were added using the Kalypsis pin tool. Wells treated with DMSO only for 100% viability and media only for 0% viability were used as controls.
3. The assay plates were covered and incubated for 48 hours in a 37C, 5% CO2 incubator with controlled humidity.
4. After 48 hours, CellTilter-GloTM luminescent substrate mix (Promega) reagent was added to the assay plate and plates we incubated for 5 min at room temperature.
5. Signal was measured as median relative luminescence units on a ViewLux (PerkinElmer) multiplate reader.
[1] Heske CM, Davis MI, Baumgart JT, Wilson K, Gormally MV, Chen L, Zhang X, Ceribelli M, Duveau DY, Guha R, Ferrer M, Arnaldez FI, Ji J, Tran HL, Zhang Y, Mendoza A, Helman LJ, Thomas CJ. Matrix Screen Identifies Synergistic Combination of PARP Inhibitors and Nicotinamide Phosphoribosyltransferase (NAMPT) Inhibitors in Ewing Sarcoma. Clin Cancer Res. 2017 Dec 1;23(23):7301-7311. doi: 10.1158/1078-0432.CCR-17-1121. Epub 2017 Sep 12. PMID: 28899971; PMCID: PMC6636827.
Potency means the concentration at half of the fitted maximal effect.

SMILES | Potency | viability, % of control
N#CC(c1ccnc(NCCc2cccnc2)n1)c1nc2ccccc2s1 (stereo not given) | 26.4 µM (active) | –
NS(=O)(=O)c1cc(Cl)c(Cl)c(S(N)(=O)=O)c1 | – | 112% (inactive)
O=C1Nc2ccc(I)cc2C1=Cc1cc(Br)c(O)c(Br)c1 | – | 111% (inactive)
Nc1ccn([C@@H]2O[C@H](CO)[C@@H](O)[C@H]2O)c(=O)n1 | – | 86.2% (inactive)
CCNC(=O)c1noc(-c2cc(C(C)C)c(O)cc2O)c1-c1ccc(CN2CCOCC2)cc1 | 0.0332 µM (active) | –
C[C@]12CC[C@@H]3c4ccc(O)cc4CC[C@H]3[C@H]1[C@@H](O)[C@@H](O)[C@H]2O | – | 106% (inactive)
Cc1cccc2c1CC[C@H](CN1CCC(c3c(Cl)cccc3Cl)CC1)C[C@@H]2O | 14.8 µM (active) | –
CC=C1C2C=C(C)CC1(N)c1ccc(=O)[nH]c1C2 (stereo not given) | – | 129% (inactive)
CCN1CCC(n2cc(CNc3cc(Cl)c4ncc(C#N)c(Nc5ccc(F)c(Cl)c5)c4c3)nn2)CC1 | 20.9 µM (active) | –
Nc1nc(Cl)nc2c1ncn2[C@@H]1O[C@H](CO)[C@@H](O)[C@H]1F | 0.0235 µM (active) | –
CC(C)CNc1ccnc(NCc2csc(-c3ccccc3)n2)n1 | 16.6 µM (active) | –
CN1CC(=O)NC1=NC(=O)Nc1cccc(Cl)c1 | – | 108% (inactive)
Cc1c(C(=O)Nc2ccc(N3C[C@@H](C)O[C@@H](C)C3)nc2)cccc1-c1ccc(OC(F)(F)F)cc1 | – | 99.7% (inactive)
C[C@@]1(C(=O)Nc2ccc(F)nc2)CCCN1c1nc(Nc2cc(C3CC3)[nH]n2)c2cccn2n1 | 0.0372 µM (active) | –
CN1CCN(c2ncc(-c3cc(Cl)cc(Cl)c3Cl)c(N)n2)CC1 | – | 82% (inactive)
C[C@@H]1O[C@@H](O[C@H]2CC[C@@]3(C)[C@H](CC[C@@H]4[C@H]3C[C@@H](O)[C@]3(C)[C@@H](C5=CC(=O)OC5)CC[C@]43O)C2)C[C@H](O)[C@@H]1O[C@H]1C[C@H](O)[C@H](O[C@H]2C[C@H](O)[C@@H](O)[C@@H](C)O2)[C@H](C)O1 (stereo in doubt) | 0.0959 µM (active) | –
CN(C)c1nc(Cc2ccc(NC(=O)c3ccc(C(F)(F)F)cc3)cc2)nc(N(C)C)c1CC(=O)O | – | 122% (inactive)
COc1ccnc(CS(=O)c2nc3ccc(OC(F)F)cc3[nH]2)c1OC (stereo not given) | – | 113% (inactive)
CCCCC(C=O)NC(=O)C(CC(C)C)NC(=O)OCc1ccccc1 (stereo not given) | 23.5 µM (active) | –
CC1CCN(c2cc(N3CCN(C)CC3)ccc2NC(=O)c2cc(C#N)c[nH]2)CC1 | – | 105% (inactive)

SMILES | Potency | viability, % of control
CC1(C)CC(=O)c2c(C(F)(F)F)nn(-c3ccc(C(N)=O)c(NC4CCC(O)CC4)c3)c2C1 (stereo not given) | 0.0372 µM (active) | –
CCN1CCN(c2ccc(Nc3cc(N(C)C(=O)Nc4c(Cl)c(OC)cc(OC)c4Cl)ncn3)cc2)CC1 | – | 90% (inactive)
Cc1cc(OCCCS(C)(=O)=O)cc(C)c1-c1cccc(COc2ccc3c(c2)OC[C@H]3CC(=O)O)c1 | 20.9 µM (active) | –
O=C(NCCCCN1CCOCC1)c1cc2ccccc2o1 | – | 111% (inactive)
COc1ccc(-c2nc3ccc(C4=NNC(=O)CC4C)cc3[nH]2)cc1 (stereo not given) | – | 95.5% (inactive)
CCCCC(C)(C)[C@H](O)C=C[C@H]1[C@H](O)CC(=O)[C@H]1CC=CCCCC(=O)O | – | 92.7% (inactive)
CC(C)[C@H](O)C(=O)N[C@@H](C)C(=O)N[C@@H]1C(=O)N(C)CCc2ccccc21 | – | 115% (inactive)
COc1c(C)c2c(c(O)c1CC=C(C)CCC(=O)OCCN1CCOCC1)C(=O)OC2 | 3.32 µM (active) | –
CN1CCc2c(n(Cc3ccc(C(=O)NO)cc3)c3ccccc23)C1 | 18.7 µM (active) | –
O=C(C=Cc1ccc(O)cc1)c1ccc(O)cc1O | 14.8 µM (active) | –
CNc1nc(Nc2ccc(C(=O)N3CCOCC3)cc2OC)ncc1Cl | – | 122% (inactive)
CCCCC[C@H](O)C=C[C@H]1[C@H](O)CC(=O)[C@H]1CCCCCCC(=O)O | – | 108% (inactive)
COc1ccc(-c2cc(=O)c3c(O)cc(O[C@@H]4O[C@H](CO[C@@H]5O[C@@H](C)[C@H](O)[C@@H](O)[C@@H]5O)[C@@H](O)[C@H](O)[C@@H]4O)cc3o2)cc1O | – | 103% (inactive)
CC(=O)O[C@]1(C(C)=O)CC[C@H]2[C@@H]3C=C(Cl)C4=CC(=O)[C@@H]5C[C@H]5[C@]4(C)[C@@H]3CC[C@@]21C | – | 93% (inactive)
COc1cc(F)c(C(C)C)cc1-c1ccc(C(F)(F)F)cc1CN1C(=O)O[C@H](c2cc(C(F)(F)F)cc(C(F)(F)F)c2)[C@@H]1C | – | 113% (inactive)
O=C(CC12CC3CC(CC(C3)C1)C2)Nc1cccc2nc(NCCNCCO)ccc12 | 23.5 µM (active) | –
COc1cc(Nc2nc3ccccc3nc2NS(=O)(=O)c2ccc(NC(=O)c3ccc(C)c(OC)c3)cc2)cc(OC)c1 | – | 106% (inactive)
CN1CCC[C@H]1CCO[C@](C)(c1ccccc1)c1ccc(Cl)cc1 | 5.26 µM (active) | –
Cc1nc2c([nH]1)CCN(C(=O)c1ccc(NC(=O)c3ccccc3-c3ccccc3)cc1)c1ccccc1-2 | – | 91.9% (inactive)
CN1C(=O)C[C@H](C(=O)N[C@@H](Cc2cnc[nH]2)C(=O)N2CCC[C@@H]2C(N)=O)NC1=O | 8.33 µM (active) | –
